Results: PMC9838217, “Structure of SALL4 zinc finger domain reveals link between AT-rich DNA binding and Okihiro syndrome”
Residue numbers refer to the chain shown, from its start.

What was measured:
Test in all cases: HT-SELEX; high values mean tight binding
Conditions in all cases: protein: recombinant; vector His6-GST; dsDNA, one strand shown
SALL4 ZFC4 WT (HT-SELEX) = molecular target: T1, SALL4 ZFC4 WT (HT-SELEX) (Mus musculus, UniProt Q8BX22 870-940)
T1 sequence: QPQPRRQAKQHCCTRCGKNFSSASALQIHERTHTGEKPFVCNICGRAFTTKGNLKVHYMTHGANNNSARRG
Method in brief: (§1)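 Each canonical k-mer's binding signal is its read fraction expressed as fold change over the initial random library. Reads came from MiSeq sequencing, scanned for 6-mers, after up to 6 triplicate cycles in which purified recombinant mouse SALL4 zinc finger cluster 4 (residues 870–940, 1 µg) bound library DNA (1.5 µg first cycle, 200 ng later) in 100 µl of 10 mM Tris–HCl pH 7.5, 50 mM NaCl, poly(dI-dC), DTT for 10 min at room temperature. Complexes were then Ni2+ bead-captured, washed, PCR-amplified and reselected.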

[1] = molecular target: T2, SALL4 ZFC4 R900W (HT-SELEX) (Mus musculus, UniProt Q8BX22 870-940, R900W)
T2 sequence: T1 sequence with R31W
Method in brief: as §1

[2] = molecular target: T3, SALL4 ZFC4 G921D (HT-SELEX) (Mus musculus, UniProt Q8BX22 870-940, G921D)
T3 sequence: T1 sequence with G52D
Method in brief: as §1

Sequence	binding signal (SALL4 ZFC4 WT (HT-SELEX)) [fold-change vs cycle 0]	binding signal [1] [fold-change vs cycle 0]	binding signal [2] [fold-change vs cycle 0]
AAATCA	1.98 ± 0.081	1.8 ± 0.0687	1.7 ± 0.128
ACTGTC	0.75 ± 0.0397	0.857 ± 0.0177	0.901 ± 0.0149
AACGAA	1.15 ± 0.0599	1.28 ± 0.0641	1.24 ± 0.054
GTCAAC	0.711 ± 0.0163	0.867 ± 0.00955	0.934 ± 0.0287
CTCTAC	0.799 ± 0.0191	0.917 ± 0.016	0.954 ± 0.0195
CTTTGC	0.581 ± 0.0144	0.663 ± 0.0189	0.743 ± 0.024
ACAACG	0.592 ± 0.0372	0.676 ± 0.029	0.769 ± 0.0401
CATCCC	0.525 ± 0.0193	0.59 ± 0.0178	0.652 ± 0.049
ACTCCT	1.01 ± 0.0205	1.15 ± 0.052	1.144 ± 0.00693
CCATGC	0.345 ± 0.0259	0.399 ± 0.0174	0.514 ± 0.0663
TAAGGA	1.59 ± 0.0522	1.71 ± 0.0756	1.54 ± 0.114
TGTCAA	1.12 ± 0.0378	1.266 ± 0.01	1.26 ± 0.0283
AAAGAA	1.95 ± 0.101	2.12 ± 0.151	1.8 ± 0.181
CGTTTA	1.06 ± 0.0285	1.15 ± 0.0184	1.12 ± 0.0221
CCTGAG	0.502 ± 0.0217	0.614 ± 0.0126	0.691 ± 0.0156
TGCACA	0.529 ± 0.0293	0.586 ± 0.0273	0.698 ± 0.0457
CGATAA	1.17 ± 0.0894	1.19 ± 0.0909	1.15 ± 0.0473
GCTCTA	0.572 ± 0.0244	0.686 ± 0.0351	0.788 ± 0.0186
ACAGAA	1.26 ± 0.036	1.37 ± 0.0837	1.3 ± 0.0881
CTCTCA	0.878 ± 0.0209	0.992 ± 0.023	1.04 ± 0.0372
CTAGCA	0.695 ± 0.0294	0.782 ± 0.0282	0.86 ± 0.0269

Sequence	binding signal (SALL4 ZFC4 WT (HT-SELEX)) [fold-change vs cycle 0]	binding signal [1] [fold-change vs cycle 0]	binding signal [2] [fold-change vs cycle 0]
GACTAC	0.777 ± 0.0619	0.891 ± 0.0393	0.967 ± 0.0652
CTGCAG	0.318 ± 0.0345	0.373 ± 0.0324	0.467 ± 0.0711
GAATGC	0.632 ± 0.0438	0.728 ± 0.0366	0.816 ± 0.0183
AATTTC	2.1 ± 0.178	1.76 ± 0.0861	1.64 ± 0.101
GTTAAA	1.66 ± 0.0709	1.8 ± 0.123	1.61 ± 0.154
CACCAA	0.692 ± 0.0333	0.776 ± 0.0234	0.859 ± 0.0335
CAGTTA	1.43 ± 0.0431	1.46 ± 0.0224	1.36 ± 0.0634
GCTACC	0.35 ± 0.0217	0.419 ± 0.0155	0.543 ± 0.0413
CTAGGA	0.873 ± 0.029	0.993 ± 0.0392	0.975 ± 0.0202
TCAAAA	1.67 ± 0.118	1.58 ± 0.0814	1.5 ± 0.116
AACCTA	1.37 ± 0.0609	1.47 ± 0.0701	1.4 ± 0.0994
ATGCCA	0.517 ± 0.0281	0.565 ± 0.0177	0.695 ± 0.0326
CTGAAC	0.859 ± 0.0362	0.995 ± 0.0342	1.01 ± 0.0412
GATAAA	2.01 ± 0.0629	1.92 ± 0.127	1.69 ± 0.118
ACGACT	0.624 ± 0.0259	0.718 ± 0.0114	0.813 ± 0.0216
AAGCAA	1.18 ± 0.0487	1.24 ± 0.0583	1.23 ± 0.0475
AGGGGG	0.323 ± 0.0254	0.375 ± 0.0258	0.443 ± 0.0497
TAATCA	2.37 ± 0.116	2.13 ± 0.0839	1.88 ± 0.168
GTCCAA	0.622 ± 0.0212	0.742 ± 0.0519	0.828 ± 0.0714
ACTGAT	1.4 ± 0.115	1.51 ± 0.108	1.43 ± 0.137
ATATGC	1.17 ± 0.106	1.07 ± 0.0294	1.13 ± 0.0399

Sequence	binding signal (SALL4 ZFC4 WT (HT-SELEX)) [fold-change vs cycle 0]	binding signal [1] [fold-change vs cycle 0]	binding signal [2] [fold-change vs cycle 0]
GGACCA	0.389 ± 0.0179	0.466 ± 0.011	0.557 ± 0.0733
ACAGTA	1.35 ± 0.0516	1.47 ± 0.111	1.37 ± 0.127
AACTAC	1.27 ± 0.0931	1.37 ± 0.099	1.32 ± 0.108
AGGTTC	0.828 ± 0.0497	0.972 ± 0.0561	1.02 ± 0.0282
AAGTTC	1.29 ± 0.0532	1.44 ± 0.0457	1.36 ± 0.0438
ATTTTA	3.12 ± 0.229	2.24 ± 0.131	1.98 ± 0.2
CTCTGA	0.812 ± 0.0446	0.948 ± 0.0551	0.993 ± 0.0433
TATCAA	2.32 ± 0.148	2 ± 0.128	1.87 ± 0.178
GTGGGA	0.413 ± 0.0385	0.478 ± 0.0252	0.567 ± 0.0443
GCACTA	0.57 ± 0.0256	0.649 ± 0.0265	0.725 ± 0.019
AGTGAA	1.35 ± 0.0774	1.52 ± 0.125	1.39 ± 0.134
CTTAAG	1.38 ± 0.0318	1.56 ± 0.0368	1.46 ± 0.11
ACATCC	0.877 ± 0.0368	0.969 ± 0.0252	0.991 ± 0.0197
TACGGA	0.719 ± 0.0383	0.834 ± 0.0149	0.856 ± 0.0265
AGCTCA	0.694 ± 0.0391	0.773 ± 0.0155	0.872 ± 0.0134
AGACCC	0.415 ± 0.0196	0.511 ± 0.0173	0.612 ± 0.0617
ATTCGG	0.592 ± 0.0176	0.669 ± 0.0177	0.753 ± 0.0617
GTTGTA	1.18 ± 0.0293	1.31 ± 0.0256	1.28 ± 0.0242
ATCCTA	1.48 ± 0.0397	1.6 ± 0.0899	1.46 ± 0.117
GCATAC	0.665 ± 0.00696	0.738 ± 0.0335	0.819 ± 0.0421
ACAGTG	0.745 ± 0.062	0.869 ± 0.0495	0.895 ± 0.0488

Sequence	binding signal (SALL4 ZFC4 WT (HT-SELEX)) [fold-change vs cycle 0]	binding signal [1] [fold-change vs cycle 0]	binding signal [2] [fold-change vs cycle 0]
CTAGTA	1.34 ± 0.0412	1.54 ± 0.0865	1.39 ± 0.135
CGTGGA	0.351 ± 0.0215	0.435 ± 0.0211	0.54 ± 0.0631
ACGGAG	0.414 ± 0.0316	0.522 ± 0.0321	0.609 ± 0.0699
ATCACC	0.917 ± 0.0379	0.988 ± 0.0223	1.06 ± 0.0273
GAAATA	2.68 ± 0.193	1.89 ± 0.115	1.72 ± 0.124
AACCGG	0.336 ± 0.0219	0.391 ± 0.0169	0.498 ± 0.0509
TCAAGA	1.32 ± 0.0482	1.49 ± 0.0445	1.4 ± 0.0701
AACGCT	0.549 ± 0.0698	0.603 ± 0.0229	0.738 ± 0.0676
CAGACC	0.367 ± 0.0114	0.461 ± 0.0322	0.553 ± 0.0477
CATAGC	0.663 ± 0.0317	0.746 ± 0.0368	0.844 ± 0.0408
CCGATC	0.399 ± 0.0279	0.473 ± 0.0177	0.64 ± 0.0658
CTTAAC	1.38 ± 0.0537	1.58 ± 0.0426	1.42 ± 0.0747
ACTTCG	0.679 ± 0.0273	0.7885 ± 0.004	0.854 ± 0.0495
CTCAAG	0.858 ± 0.0354	1.02 ± 0.032	1.04 ± 0.0506
CATCCG	0.395 ± 0.00447	0.448 ± 0.0185	0.567 ± 0.0534
ATCTAC	1.31 ± 0.0255	1.41 ± 0.0427	1.38 ± 0.0966
CAATCC	0.816 ± 0.0436	0.939 ± 0.0312	0.973 ± 0.0236
ATGAGC	0.659 ± 0.0207	0.736 ± 0.0172	0.836 ± 0.0347
CATGCA	0.683 ± 0.0413	0.757 ± 0.0296	0.805 ± 0.0272
AGAGTG	0.822 ± 0.0341	0.925 ± 0.0332	0.97 ± 0.0268
GGTCAA	0.661 ± 0.0198	0.78 ± 0.0273	0.867 ± 0.0299
